Measured values from PubChem BioAssay (NCI).
The panel holds about 79,000 compounds, 15% with a hit somewhere; the sample as a whole holds those more often. Cut-off read from the data, not from the text of the source: active = growth inhibition above about 70%; inactive = the rest.

Tests used:
[1] = NCI Yeast Anticancer Drug Screen. Data for the rad50 strain (AID 155);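 note: 0% = growth of vehicle-only cultures of the same strain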; conditions: S. cerevisiae rad50 strain growth inhibition; at 50.0 µM; active compounds read high
In short: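 Vehicle-treated cultures provide the reference for the growth inhibition reported for compound-exposed, repair-deficient yeast.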

[2] = NCI Yeast Anticancer Drug Screen. Data for the mec2-1 strain (AID 157); conditions: S. cerevisiae mec2-1 strain, at 50.0 µM, active compounds read high
In short: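 Readout is yeast growth inhibition, normalised to vehicle-treated controls, in the mec2-1 strain exposed to compound.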

[3] = NCI Yeast Anticancer Drug Screen. Data for the sgs1 mgt1 strain (AID 161);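 note: 0% = growth of cultures given vehicle only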; conditions: S. cerevisiae sgs1 mgt1 strain, at 50.0 µM, active compounds read high
In short: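 Compounds are added to genetically altered yeast, and growth is compared with cultures given vehicle alone to give percent inhibition.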

[4] = NCI Yeast Anticancer Drug Screen. Data for the cln2 rad14 strain (AID 165);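 note: 0% = growth equal to vehicle treated cultures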; conditions: S. cerevisiae cln2 rad14 strain, at 50.0 µM, active compounds read high
In short: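 Relative to vehicle controls, growth inhibition of compound-treated cln2 rad14 yeast was recorded.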

[5] = NCI Yeast Anticancer Drug Screen. Data for the bub3 strain (AID 167); conditions: S. cerevisiae bub3 mutant strain, at 50.0 µM, active compounds read high
In short: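 Mutant yeast screening strain plus compound; vehicle-treated cultures serve as the 0% inhibition reference.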

[6] = NCI Yeast Anticancer Drug Screen. Data for the mlh1 rad18 strain (AID 175); conditions: S. cerevisiae mlh1 rad18 strain growth inhibition; at 50.0 µM; active compounds read high
In short: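 Test agents were incubated with a yeast strain of defined genotype (DNA damage repair defect). Inhibition of growth was derived by comparison with vehicle-exposed cultures.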

Measured: growth inhibition

CCOC(=O)c1ccc(OC)c2[nH]c3c(c(=O)c12)C(=O)c1[nH]c2c(OC)ccc(C(=O)OCC)c2c(=O)c1C3=O
inactive: [1] -25.4% | [2] 15.6% | [3] -23.2% | [4] -17.9% | [5] -0.25% | [6] -25.2%

COC1OC(COC(c2ccccc2)(c2ccccc2)c2ccccc2)C2OC12 (stereo not given)
inactive: [1] 44.1% | [2] 5.15% | [3] 22.6% | [4] 11% | [5] 1.3% | [6] 19.7%

CC(C)=CC(=O)C/C(=N\NC(N)=S)C(=O)Nc1ccc(Cl)cc1
inactive: [1] -7.4% | [2] -27.5% | [3] 5.55% | [4] 9.45% | [5] 5.1% | [6] -1.3%

COC(=O)c1ccccc1C1CN=NC12Cc1c(C)ccc(C)c1C2=O (stereo not given)
inactive: [1] 9.5% | [2] 7% | [3] 16.9% | [4] 14.2% | [5] 3.55% | [6] 29.9%

N#CCCN(CCC#N)c1ccc(C=O)cc1
inactive: [1] 20.3% | [2] 8.05% | [3] 17.2% | [4] -4.25% | [5] 26.6% | [6] 13.6%

O=C(C[n+]1ccc2ccccc2c1)c1ccc(Br)cc1
inactive: [1] -17.1% | [2] 12.3% | [3] 1.8% | [4] -0.65% | [5] -11.9% | [6] 28.9%

Cc1ccc2nc(-c3ccc(-c4nc5ccc(C)cc5o4)c(O)c3)oc2c1
inactive: [1] -36.3% | [2] -14.4% | [3] -27.1% | [4] 2.95% | [5] -17.2% | [6] -24.8%

CC(C)[C@@H]1CC[C@@H](C)C[C@H]1N
inactive: [1] -16.7% | [2] 7.8% | [3] -8.85% | [4] -35.5% | [5] 3.95% | [6] -11.2%

Brc1cc(Br)c(Br)cc1Br
inactive: [1] 6.1% | [2] 5.7% | [3] 8.6% | [4] 13.8% | [5] -3.65% | [6] 12.3%

CN(C)c1c(F)c(F)c(N=Nc2ccccc2)c(F)c1F
inactive: [1] 0.75% | [2] -2.6% | [3] 1.15% | [4] -3.15% | [5] 16.8% | [6] -12.1%

NC(=O)N/N=C(\CCC(=O)N(Cc1ccccc1)Cc1ccccc1)CC(=O)c1ccc(F)cc1
inactive: [1] -1.5% | [2] 10.8% | [3] -30.9% | [4] 18.8% | [5] -7.9% | [6] -14.9%

COCCCN1C(=O)C2c3[nH]c4ccccc4c3C3CCC(C(C)(C)C)CC3C2C1=O (stereo not given)
inactive: [1] 34.9% | [2] 8.55% | [3] 21.9% | [4] 45.4% | [5] 35.1% | [6] 49.5%

Cc1nc(N)[nH]c(=O)c1CCCNc1ccc(CCCCCCC2(CCl)OCCO2)cc1
inactive: [1] 12.4% | [2] -0.15% | [3] 1.45% | [4] 2.9% | [5] 17.4% | [6] -9.4%

COc1cc(OC)cc(Oc2nc3ccc(C(F)(F)F)cc3nc2-c2ccccc2)c1
inactive: [1] -33.1% | [2] -44.8% | [3] -7.85% | [4] -28.3% | [5] -27.4% | [6] -14.3%

O=c1cc(O)nc2cn[nH]n12
inactive: [1] 4.8% | [2] -22.4% | [3] 7.65% | [4] 13.4% | [5] -3.45% | [6] 1.6%

Nc1nc(=O)n(C2OC(CO)C(O)C2O)cc1F (stereo not given)
inactive: [1] 10.8% | [2] -10.2% | [3] 4.4% | [4] -3.1% | [5] 11.5% | [6] 7.6%

CN(C)Cc1cn(C[Si](C)(C)C)c2ccccc12
inactive: [1] 18.6% | [2] -3.25% | [3] 7.7% | [4] 0.35% | [5] 3.75% | [6] 13.2%

COc1c2ccoc2nc2c(O)c3c(c(CC=C(C)C)c12)OCO3
inactive: [1] -6.65% | [2] -7% | [3] -4.7% | [4] 16.2% | [5] -4.9% | [6] -2.95%

Cc1c(F)c(N)c2c(=O)cc(-c3ccc(N)c(F)c3)oc2c1F
inactive: [1] 32.8% | [2] 16.1% | [3] 30.1% | [4] 21.3% | [5] 22.9% | [6] 1.2%

CC1Cc2c([nH]c(=O)n(C)c2=O)O1 (stereo not given)
inactive: [1] 1.15% | [2] 8.2% | [3] 8.4% | [4] -1.5% | [5] -21.1% | [6] 2.1%

O=C1CCCC1CC(CN1CCOCC1)Sc1nnnn1-c1ccccc1 (stereo not given)
inactive: [1] 6.55% | [2] -3.5% | [3] 17.1% | [4] -16.6% | [5] 25.2% | [6] -45.8%

O=CC(NC(=O)C(O)C(O)C(O)C(O)CO)C(O)C(O)C(O)CO (stereo not given)
inactive: [1] -13.2% | [2] 6.8% | [3] -1.45% | [4] -40% | [5] -0.95% | [6] 1.15%

Cc1ccc(C(C)C)c(OCC2=NCCN2C)c1
inactive: [1] -7.15% | [2] -3.15% | [3] 3.35% | [4] 0.4% | [5] -16.1% | [6] -10.2%

CCc1nc(N)nc(N)c1-c1ccc(N(CC)Cc2ccccc2)c([N+](=O)[O-])c1
inactive: [1] 7.35% | [2] -3.05% | [3] -6.05% | [4] 7.5% | [5] 3.4% | [6] -3.85%

CCOC(=O)c1oc2ccc([N+](=O)[O-])c3c2c1CCC3
inactive: [1] 1.8% | [2] -1.95% | [3] -7% | [4] -2.35% | [5] -64% | [6] -8.05%

CCS(=O)(=O)OCCOC
inactive: [1] -2.65% | [2] -26.1% | [3] -17.1% | [4] 57.6% | [5] -14.8% | [6] 10.2%

CCOC(=O)c1ccc(N(N=O)C(C)C)cc1
inactive: [1] 5.3% | [2] 5.15% | [3] 9.6% | [4] -16% | [5] 1.25% | [6] 5.15%

CCOC(=O)C(=N\Nc1ccccc1Br)/C(C)=N\NC(N)=S
inactive: [1] 50% | [2] 19.6% | [3] 56.9% | [4] 14.7% | [5] 9.3% | [6] 33%

Cc1ccc(NC(=O)Nc2cccc(C(F)(F)F)c2)cc1NC(=O)Nc1cccc(C(F)(F)F)c1
inactive: [1] 2.75% | [2] 15% | [3] 31.9% | [4] 23.7% | [5] -6.6% | [6] 29.6%

O=C1OC(=O)C2C1C1C=CC2C1(c1ccccc1)c1ccccc1 (stereo not given)
inactive: [1] 9.05% | [2] 4.25% | [3] 8.95% | [4] -5.65% | [5] 25.5% | [6] 7%

CCN(CC)c1ccc2c(c1)Oc1ccc(N(C(C)=O)c3ccccc3)cc1C21OC(=O)c2ccccc21 (stereo not given)
inactive: [1] 25.5% | [2] 13.1% | [3] 29.6% | [4] 31% | [5] 51.4% | [6] 19.2%

Cc1ccc2c(c1)[nH]c(=S)n2C=C1C(=O)NC(=O)NC1=O
inactive: [1] -6.3% | [2] -27.9% | [3] -38% | [4] -10.6% | [5] -7.35% | [6] -15.4%

Brc1cccc2c(SCCCCCCSc3c4ccccc4nc4c(Br)cccc34)c3ccccc3nc12
inactive: [1] 3.1% | [2] -16.1% | [3] -18.8% | [4] -52.5% | [5] -21% | [6] 5.85%

Fc1ccc(-c2ccc(Br)cc2)cc1
inactive: [1] 3.95% | [2] 3.4% | [3] 2.05% | [4] -44% | [5] 17% | [6] -3.65%

CC(=O)Oc1cc2c(cc1Cc1ccc3c(c1)OCO3)OCO2
inactive: [1] -18.6% | [2] -17.2% | [3] -7% | [4] -6.2% | [5] 15.9% | [6] -14.5%

CC(=O)NC1c2ccccc2-c2ccccc21
inactive: [1] -5.1% | [2] 34.2% | [3] -1.15% | [4] 42% | [5] 17.3% | [6] 3.8%

COC(=O)CCc1nc2ccccc2c(=O)[nH]1
inactive: [1] 6.45% | [2] 1.05% | [3] -6.05% | [4] -35.8% | [5] -14.9% | [6] -12.4%

O=C1c2ccccc2C(=O)c2c(NCCNC(=O)C3CCCN3)ccc(NCCNC(=O)C3CCCN3)c21 (stereo not given)
inactive: [1] -1.25% | [2] -11.7% | [3] 21.8% | [4] 3.4% | [5] -3.7% | [6] -85.5%

CCOC(=O)c1[nH]c(C(=O)O)c(C(=O)OCC)c1C
inactive: [1] 7.3% | [2] 3.7% | [3] 4.85% | [4] -12.8% | [5] -5.3% | [6] -10.1%

COc1cc(CO)c(CC(=O)NCCCc2ccccc2)cc1OC
inactive: [1] 37.8% | [2] -44.5% | [3] -12.5% | [4] -2.85% | [5] -14.2% | [6] -47.5%
